CHX counter – Cycloheximide Counterscreen for Small Molecule Inhibitors of Shiga Toxin. AID 2314, 2010. max response, %. 300,000 compounds, 12% hits. cell reporter, cycloheximide protein synthesis inhibition counterscreen; in the data active = max response mostly above about 13%, no sharp cut-off; inactive = mostly below about 14%; note: read at 38.3 µM for the half of the compounds with a filed dose; 0% is about no effect
Marburg entry inh – qHTS for inhibitors of binding or entry into cells for Marburg Virus | Marburg virus pseudotyped entry inhibition, cell reporter | Potency, µM (highest dose often 37.8 µM), for inactives: at the top dose activity change, negative = inhibition, most hits filed as inhibitors | 300,000 compounds, 1.8% hits; calls by dose curve; tested in HEK293 cells; note: potency is the fitted concentration of half-maximal effect; % is set by controls: 0 for no effect and ±100 for the full control effect
Shiga inhibitor – A qHTS for Small Molecule Inhibitors of Shiga Toxin; inhibition, % at 38.7 µM; 290,000 compounds, 9.2% hits; AID 2315, 2010; Vero cells, Shiga toxin protein synthesis inhibition reporter; in the data active = inhibition mostly above about 28%, no sharp cut-off; inactive = mostly below about 43%; note: 0% is about no effect
Lassa entry inh – qHTS for Inhibitors of binding or entry into cells for Lassa Virus; 300,000 compounds, 1.2% hits; Potency, µM (series often up to 37.9 µM), inactives show top-dose activity change, negative = inhibition, usual class: inhibitors; Lassa virus pseudotype entry inhibition, cell reporter; AID 540256, 2011; calls by dose curve; tested in HEK293 cells; note: potency is the fitted concentration of half-maximal effect; % is set by controls: 0 for no effect and ±100 for the full control effect; nearly all actives have a fitted effect of over 50% in size
Active calls of the source: *; [ ] = another dose, or the depositor's remark. Sampled rows, rich in hits. Any-hit rate of the full collection: about 12%.

Screening Cc1ccc(C2C(=O)c3ccccc3C2=O)cc1 returned CHX counter 19*, Marburg entry inh 17%, Shiga inhibitor 11 and Lassa entry inh 22%.
`CCOC(=O)c1c(C)n(S(=O)(=O)c2ccc(C)cc2)c2ccc(NS(=O)(=O)c3ccc(C)cc3)cc12` gave Marburg entry inh -30%[46.1 µM] and Lassa entry inh 6.3µM*.
For O=C(CC(c1ccco1)C1CCCCC1=O)c1ccco1 (stereo not given) the results were CHX counter -5, Marburg entry inh 2%, Shiga inhibitor 1 and Lassa entry inh 10%.
`COC(=O)N1C(=O)[C@](CC(C)C)(c2ccccc2)N1C(=O)OC` gave CHX counter 15* and Shiga inhibitor -1.
For Cc1cccc(C(=O)NC2CC3CCCC(C2)N3S(=O)(=O)c2ccccc2)c1 (stereo not given) the results were CHX counter -2, Marburg entry inh inconclusive, Shiga inhibitor 3 and Lassa entry inh 13µM*.
For Cc1ccc(S(=O)(=O)Nc2c(O)ccc3ccccc23)cc1 the results were Marburg entry inh -10%[46.1 µM] and Lassa entry inh 8%[46.1 µM].
`CC(C)(CO)Nc1nc(Cl)nc(NC2CCCCC2)n1` gave CHX counter 20* and Shiga inhibitor 27.
Cc1ccc(NC(=O)CSCC(=O)N2CCCc3ccccc32)cc1 was read as Marburg entry inh 6%[46.1 µM] and Lassa entry inh 12%.
CC(C(=O)O)N1C(=O)C2C3CC(C2C1=O)C1C(c2ccccc2)c2sc(=O)[nH]c2SC31 (stereo not given) was read as CHX counter -2, Marburg entry inh 2%, Shiga inhibitor -9 and Lassa entry inh 11%.
For COc1ccc2cc(-c3[nH]ncc3CN3CCCN(c4ccccc4)CC3)ccc2c1 the results were CHX counter 16* and Shiga inhibitor 17.
For CCOC(=O)c1cc(-c2ccccc2)n(CCCC(=O)Nc2cccc(C)c2C)c1C the results were Lassa entry inh 0%[46.1 µM].
`CC(NC1CCCCC1)C(O)C12CC3CC(CC(C3)C1)C2` (stereo not given) gave CHX counter 3, Marburg entry inh 7.3µM*, Shiga inhibitor -21 and Lassa entry inh inconclusive.
Cc1cccc(/C=N\NC(=O)c2sccc2-n2cccc2)c1 was read as CHX counter 65*, Marburg entry inh 4%, Shiga inhibitor 114* and Lassa entry inh 4%.
CCOCCCNC(=O)c1c(NC(=O)c2cc(=O)c3cc(C)c(C)cc3o2)sc2c1CCC2 was read as Marburg entry inh 4%[46.1 µM] and Lassa entry inh 0%[46.1 µM].
`O=C(c1cc(-c2cccc(Cl)c2)nc2ccccc12)N1CCN(c2ccccn2)CC1` gave CHX counter 7, Marburg entry inh inconclusive, Shiga inhibitor -5 and Lassa entry inh -1%.
`CC1CC1C(=O)OCC(=O)Nc1cccc([N+](=O)[O-])c1` (stereo not given) gave CHX counter 32*, Marburg entry inh -3%[46.1 µM], Shiga inhibitor 65* and Lassa entry inh inconclusive.
Cc1nc2sc(C(=O)c3ccccc3)c(N)c2c(C)c1C was read as CHX counter 24*, Marburg entry inh 7%[14.2 µM], Shiga inhibitor 31 and Lassa entry inh 4%.
For CC(C)CNC(=S)Nc1ccc(Oc2ccccc2)cc1 the results were CHX counter 21*, Marburg entry inh inconclusive, Shiga inhibitor 23 and Lassa entry inh -20%.
CCOC(=O)N1CCC(NC(=O)c2ccc(Cl)cc2)CC1 was read as CHX counter -4 and Shiga inhibitor -5.
For CCNS(=O)(=O)c1ccc(C)c(-n2cnnn2)c1C the results were CHX counter -4, Marburg entry inh -12%[46.1 µM], Shiga inhibitor 7 and Lassa entry inh -4%.
Screening COc1nc(-c2ccccc2)ccc1-c1noc(-c2cccnc2)n1 returned CHX counter 8.7*, Marburg entry inh 0%, Shiga inhibitor 3 and Lassa entry inh 32%.
`COc1cccc(COCCN2CCN(S(=O)(=O)c3ccccc3)CCC2=O)c1` gave CHX counter -8 and Shiga inhibitor -12.
CCC(=O)N1CCc2cc(S(=O)(=O)NCCC(=O)Nc3ccc(CC)cc3)ccc21 was read as Marburg entry inh 7%[46.1 µM] and Lassa entry inh -11%[46.1 µM].
For N#C/C(=C\c1cccs1)C(=O)NCc1ccccc1 the results were CHX counter 13, Marburg entry inh -5%, Shiga inhibitor 27 and Lassa entry inh 26%.
Screening CC1(C)CC(NS(=O)(=O)c2ccc3ccccc3c2)CC(C)(C)N1 returned CHX counter -6, Marburg entry inh 4%[46.1 µM], Shiga inhibitor -3 and Lassa entry inh inconclusive.
`N/N=c1\sc2ccccc2n1-c1ccccc1` gave CHX counter -1, Marburg entry inh -14%, Shiga inhibitor -15 and Lassa entry inh 18%.
For O=C(CCC1N=C2c3ccccc3N=C(SCc3ccc(F)cc3)N2C1=O)NCc1ccco1 (stereo not given) the results were CHX counter 19*, Marburg entry inh -20%, Shiga inhibitor 30 and Lassa entry inh -12%.
For O=c1[nH]nc(SCCS(=O)(=O)c2ccc(F)cc2)n1-c1ccccc1 the results were CHX counter 12*, Marburg entry inh -25%, Shiga inhibitor -11 and Lassa entry inh -24%.
For COC(=O)c1ccc(-n2c(C)cc(C(=O)COC(=O)CC3Sc4ccccc4NC3=O)c2C)cc1 (stereo not given) the results were CHX counter 21*, Marburg entry inh inconclusive, Shiga inhibitor 26* and Lassa entry inh inconclusive.
`N#CC(C#N)=Cc1c(N2CCN(c3ccccc3)CC2)nc2ccccn2c1=O` gave CHX counter 33* and Shiga inhibitor 82*.
Screening CCOC(=O)c1sc(NC(=O)Cc2c(F)cccc2Cl)nc1C returned CHX counter 30*, Marburg entry inh inconclusive, Shiga inhibitor 75* and Lassa entry inh inconclusive.
Screening CC(=O)N(c1ccccc1C)C1CCCC1 returned CHX counter -4, Marburg entry inh -2%, Shiga inhibitor 14 and Lassa entry inh 3%.
Screening CCn1c(/C=C/Nc2ccccc2)[n+](CC)c2ccc(Cl)cc21 returned CHX counter -4, Marburg entry inh inconclusive, Shiga inhibitor -4 and Lassa entry inh -11%.
`O=C(CS(=O)(=O)c1ccccc1)Nc1nc(-c2ccccc2)cs1` gave CHX counter 12, Marburg entry inh -4%[46.1 µM], Shiga inhibitor 16 and Lassa entry inh -7%.
For CC1=C(C(=O)OC2CCCCCC2)C(c2c(F)cccc2Cl)CC(=O)N1 (stereo not given) the results were Marburg entry inh inconclusive and Lassa entry inh 0%[46.1 µM].
For Cc1ccc2nc(-c3ccc(SCC(=O)Nc4nc(C)cs4)nc3)[nH]c2c1 the results were CHX counter 32*, Marburg entry inh inconclusive, Shiga inhibitor 51 and Lassa entry inh 14%.
Screening O=C(Nc1ccc(S(=O)(=O)N2CCOCC2)cc1)c1ccc([N+](=O)[O-])o1 returned CHX counter 19*, Marburg entry inh inconclusive, Shiga inhibitor 61* and Lassa entry inh -25%.
For O=c1oc(-c2ccccc2F)nc2scc(-c3ccccc3)c12 the results were CHX counter 21*, Marburg entry inh -2%[14.2 µM], Shiga inhibitor 32* and Lassa entry inh 10%.
For O=[N+]([O-])c1cccc(-c2nn(-c3ccccc3)cc2CO)c1 the results were CHX counter 12* and Shiga inhibitor 27.

Screening results as filed in PubChem BioAssay.
